Experiment [1] addresses Glutathione peroxidase 1 (Homo sapiens) (UniProt P07203). Nature of the experiment: Primary qHTS Assay for Inhibitors of Recombinant Selenoprotein Glutathione Peroxidase 1 (GPX1) (AID 1845191). Further: nearly all actives have a fitted effect of over 65% in size. On activity, negative = inhibition: on the % scale 0 is the no-effect control and ±100 the full control effect. In a few lines: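 NADPH consumption tracked by fluorescence at 340/450 nm between t=0 and t=15 min, room temperature. Final mix: 10 nM GPX1, 100 nM glutathione reductase, 1 mM GSH, 0.5 mM NADPH, 0.5 mM cumene hydroperoxide, 0.01% BSA; 30 min compound–enzyme preincubation.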
(In general: qHTS replaces the single test concentration by a dilution series.)

In experiment [2] the target is Phospholipid hydroperoxide glutathione peroxidase GPX4 (Homo sapiens) (UniProt P36969). Nature of the experiment: Primary qHTS Assay for Inhibitors of Recombinant Selenoprotein Glutathione Peroxidase 4 (GPX4) (AID 1845192). Further: nearly all actives have a fitted effect of over 65% in size. On activity change, negative = inhibition: series mostly up to about 50 µM; on the % scale 0 is the no-effect control and ±100 the full control effect. In short, it runs like this:
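NADPH consumption followed by fluorescence at 340/450 nm, t=0 and after 15 min at room temperature. Reaction started with cumene hydroperoxide (0.5 mM final) after 30 min compound–GPX4 preincubation; final 200 nM GPX4, 100 nM GR, 1 mM GSH, 0.5 mM NADPH.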

In experiment [3] the target is Luciferin 4-monooxygenase (Photinus pyralis) (UniProt P08659). Nature of the experiment: Primary firefly luciferase (FLuc) qHTS assay for identification of artifact compounds. (AID 1845220). Further: nearly all actives have a fitted effect of over 60% in size. Further: potency means the concentration at half of the fitted maximal effect.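 On activity change, negative = inhibition: series mostly up to about 54 µM; plate controls were DMSO vehicle for no effect and no enzyme for full effect.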 In short, it runs like this:
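Compounds sat 15 min at room temperature with 10 uM luciferin and 10 uM ATP (pH 7.6 Tris acetate). Firefly luciferase (10 nM final) was then added, and luminescence was read 5 min later. Data normalized to no-enzyme and DMSO controls were Hill-fitted.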

Experiment [4] can be described thus: Primary fluorescence-based thiol-reactive (MSTI) qHTS assay for identification of artifact compounds. (AID 1845221). Further: nearly all actives have a fitted effect of over 65% in size. Further: potency means the concentration at half of the fitted maximal effect.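 On activity change, negative = thiol reactive: series mostly up to about 54 µM; thiol-reactive compounds lower the probe fluorescence signal.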 In a few lines: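 Probe: MSTI 4 uM, PBS pH 7.4, 2% DMSO. Incubation 1 h, RT, light-protected. Readout fluorescence 525/598 nm.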
Experiment [5] relates to Nanoluciferase (engineered Oplophorus gracilirostris luciferase). Nature of the experiment: Primary Nanoluciferase (NLuc) qHTS assay for identification of artifact compounds. (AID 1845222).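 Further: series mostly up to about 54 µM; 0% = DMSO and -100% = no enzyme.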 In short, it runs like this:
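Luminescence from secreted NLuc (filtered, 1:55-diluted S16 cell medium) read 5 min after Nano-Glo substrate; compounds preincubated 15 min, RT. Hill fits of inhibition normalized to DMSO and no-enzyme.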

Experiment [6] in a line: Primary redox qHTS assay for identification of artifact compounds. (AID 1845223).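 Further: 0% = DMSO and 100% = reference compound.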 In a few lines:
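Redox-cycling detection via DTT (250 uM final) oxidation coupled to Amplex Red (25 uM)/HRP (250 mU/mL) in HBSS. 15 min preincubation plus 30 min after DTT, room temperature. Ex/Em 525/598 nm; 4-parameter Hill fit against DMSO and 10 uM DA3003.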

Values without a mark were called inactive. Results filed as inconclusive are left out. Calls of active or inactive are those of the source. The call rests on the fitted dose curve; in most records, active means well fitted curve in the direction sought with a large enough effect; inconclusive means small, poorly fitted or top-dose-only effect, or another doubt; inactive means no such curve, though single readings can be large; an effect the other way counts as inactive or inconclusive.

Glutathione peroxidase 1 (Homo sapiens), sequence (P07203 whole entry, looked up): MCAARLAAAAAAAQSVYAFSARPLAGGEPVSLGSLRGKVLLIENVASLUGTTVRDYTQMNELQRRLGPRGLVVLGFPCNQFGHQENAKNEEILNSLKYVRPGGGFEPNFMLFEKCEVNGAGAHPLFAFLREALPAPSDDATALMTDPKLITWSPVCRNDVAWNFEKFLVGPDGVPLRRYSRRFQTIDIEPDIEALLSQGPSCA
Phospholipid hydroperoxide glutathione peroxidase GPX4 (Homo sapiens), sequence (P36969 whole entry, looked up): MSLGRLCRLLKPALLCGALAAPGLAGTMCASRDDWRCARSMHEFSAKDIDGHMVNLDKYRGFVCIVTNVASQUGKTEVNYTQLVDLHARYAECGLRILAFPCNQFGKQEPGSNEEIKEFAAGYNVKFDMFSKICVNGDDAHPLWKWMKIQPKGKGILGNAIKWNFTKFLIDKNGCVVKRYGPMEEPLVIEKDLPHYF

With `Nc1nc(Cl)nc2c1ncn2C1OC(CO)C(O)C1F` (stereo not drawn), the Potency entry in experiment [1], in experiment [2], in experiment [3], in experiment [4], in experiment [5] and in experiment [6] was “inactive” each time.

Regarding `C/C=C(/C=C(C)/C=C/C=C/C=C(\C)C(=O)C12OC1C(O)(CCO)NC2=O)C(=O)OC` (stereo not drawn), the Potency result in experiment [1], in experiment [2], in experiment [3], in experiment [4], in experiment [5] and in experiment [6] was “inactive” throughout.

As to `CCCc1ccc(OCC(=O)N(Cc2nc(-c3cccnc3)no2)C(C)C)cc1`, the Potency result in experiment [1], in experiment [2], in experiment [3], in experiment [4], in experiment [5] and in experiment [6] was “inactive” each time.

Regarding `O=C(c1ccccn1)N(Cc1cccs1)C1(C(=O)NC2CCCCC2)CCCCC1`, the Potency result in experiment [1], in experiment [2], in experiment [3], in experiment [4], in experiment [5] and in experiment [6] was “inactive” throughout.

For the molecule `O=C(Nc1cccc2cccnc12)c1ccc(N2C(=O)[C@@H]3C4C=CC(C4)[C@@H]3C2=O)cc1`, the Potency result in experiment [1], in experiment [2], in experiment [3], in experiment [4], in experiment [5] and in experiment [6] was “inactive” throughout.

As for `CC(C)(O)c1ccn2c(-c3ccc(F)c(-c4ccc(F)cc4C#N)c3)cnc2c1F`, the Potency entry in experiment [1], in experiment [2], in experiment [3], in experiment [4], in experiment [5] and in experiment [6] was “inactive” in each case.

`COc1cc2ncnc(Oc3ccc(CC(=O)Nc4cnn(C(C)C)c4)cc3)c2cc1OC`: the Potency entry in experiment [1], in experiment [2], in experiment [3], in experiment [4], in experiment [5] and in experiment [6] was “inactive” in each case.

`O=c1[nH]c2ccc(C#CCN3CCC(Cc4ccccc4)CC3)cc2[nH]1`: the Potency result in experiment [1], in experiment [2], in experiment [3], in experiment [4], in experiment [5] and in experiment [6] was “inactive” throughout.

Consider `C=C1C(=O)O[C@@H]2/C=C(\CO)CC/C=C(\CO)[C@H](OC(C)=O)C(OC(=O)C(C)CC)C12` (stereo partly drawn), for which the Potency result in experiment [1], in experiment [2], in experiment [3], in experiment [4], in experiment [5] and in experiment [6] was “inactive” each time.

In the case of `CC(C)c1cc2c(N3CCN(C4=NCC(C)(C)S4)CC3)ncnc2s1`, the Potency entry in experiment [1], in experiment [2], in experiment [3], in experiment [4], in experiment [5] and in experiment [6] was “inactive” each time.

For `C[C@@H]1O[C@@H](O[C@H]2[C@H](OC(=O)[C@]34CCC(C)(C)C[C@H]3C3=CCC5[C@@]6(C)C[C@H](O)[C@H](O[C@@H]7O[C@H](CO)[C@@H](O)[C@H](O)[C@H]7O)[C@](CO)(C(=O)O)C6CC[C@@]5(C)[C@]3(C)C[C@H]4O)OC[C@H](O)[C@@H]2O)[C@H](O)[C@H](O)[C@H]1O[C@@H]1OC[C@@H](O)[C@H](O[C@@H]2OC[C@](O)(CO)[C@H]2O)[C@H]1O` (stereo partly drawn), the outcome in experiment [1] was “inactive [at 9.52 µM]”. For the same molecule, the activity change, negative = inhibition in experiment [2] is -2.46% [at 9.73 µM]; in experiment [3], 1.03% [at 11.6 µM]. Besides, in experiment [4], the activity change, negative = thiol reactive was 423% [at 11.5 µM]. Besides, in experiment [5], the activity, negative = inhibition is 2.55% [at 11.6 µM]. For the same molecule, the redox activity (% of DA3003) in experiment [6] is 8.49% [at 11.5 µM].

`CN(C)CC#CCCC(=O)C(O)(c1ccccc1)C1CCC1` (stereo not drawn): the Potency entry in experiment [1], in experiment [2], in experiment [3], in experiment [4], in experiment [5] and in experiment [6] was “inactive” each time.

As for `Fc1ccc(CN2CCC(Nc3ccc(C(F)(F)F)nn3)CC2)cc1F`, the Potency entry in experiment [1], in experiment [2], in experiment [3], in experiment [4], in experiment [5] and in experiment [6] was “inactive” in each case.

`COc1c(CCC(=O)O)cccc1O[C@@H]1O[C@H](CO)[C@@H](O)[C@H](O)[C@H]1O`: the Potency entry in experiment [1], in experiment [2], in experiment [3], in experiment [5] and in experiment [6] was “inactive” in each case. Moreover, the Potency in experiment [4] was 13.1 µM (active).

Consider `O=C(CCl)Nc1cccc(NC2=NS(=O)(=O)c3ccccc32)c1`, for which the Potency entry in experiment [1], in experiment [2], in experiment [3], in experiment [4], in experiment [5] and in experiment [6] was “inactive” throughout.

As for `C=C1C(=O)OC2/C=C(\COC(C)=O)CC/C=C(\C=O)CC(OC(=O)CC(C)C)C12` (stereo not drawn), the Potency entry in experiment [1], in experiment [2], in experiment [3], in experiment [4], in experiment [5] and in experiment [6] was “inactive” throughout.

`CCCC(=O)C1(c2ccccc2)CCN(C(=O)[C@@H](Cc2ccc(OC)cc2)NC(=O)[C@@H](N)Cc2cncn2C)CC1`: the Potency result in experiment [1], in experiment [2], in experiment [3], in experiment [4], in experiment [5] and in experiment [6] was “inactive” each time.

As for `CCCCc1ccc(NS(=O)(=O)c2ccc(F)cc2)cc1`, the Potency entry in experiment [1], in experiment [2], in experiment [3], in experiment [4], in experiment [5] and in experiment [6] was “inactive” in each case.

As for `C=C1CCN([C@H](C)[C@](O)(Cn2cncn2)c2ccc(F)cc2F)CC1`, the Potency result in experiment [1], in experiment [2], in experiment [3], in experiment [4], in experiment [5] and in experiment [6] was “inactive” in each case.

For the molecule `CC(C)CCNC(=O)c1ccc2c(c1)nc(Nc1n[nH]c3ccc(-c4ccccc4OC(F)(F)F)cc13)n2C1CCC(O)CC1` (stereo not drawn), the Potency result in experiment [1], in experiment [2], in experiment [3], in experiment [5] and in experiment [6] was “inactive” throughout. In addition, the Potency in experiment [4] is 5.32 µM (active).

As to `Cn1ncc(Cl)c1-c1cc(C(=O)NC(CN)Cc2ccc(F)c(F)c2)oc1Cl` (stereo not drawn), the Potency result in experiment [1], in experiment [2], in experiment [3], in experiment [4], in experiment [5] and in experiment [6] was “inactive” each time.

In the case of `C[C@@H]1CCCN1CCc1cc2cc(-c3ccc(C#N)cc3)ccc2o1`, the Potency entry in experiment [1], in experiment [2], in experiment [3], in experiment [4], in experiment [5] and in experiment [6] was “inactive” throughout.

As for `COc1ccc(-c2cc3onc(-c4ccncc4)c3c(=O)n2C)cc1`, the Potency entry in experiment [1], in experiment [2], in experiment [4], in experiment [5] and in experiment [6] was “inactive” in each case. Also, the Potency in experiment [3] is 1.9 µM (active).

Values taken from PubChem BioAssay (NCATS).
